RN4220 kill: kills Staphylococcus aureus RN4220; inhibition, % (test concentration not listed); AID 1259311; S. aureus RN4220 growth, OD600, 16 h; 330,000 compounds, 0.33% hits; in the data active = inhibition above about 85%;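 also: plate controls were untreated cells for no effect and reference antibiotic for full effect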
Mtb hypoxia rep: reduces hypoxia-regulated biosensor signal in M. tuberculosis; M. tuberculosis hypoxia-regulated fluorescent reporter, fluorescence; fluorescence inhibition, % (concentration not given with the values); 300,000 compounds, 0.1% hits; AID 1159583; in the data active = fluorescence inhibition mostly above about 23%, no sharp cut-off; inactive = mostly below about 17%
Yp Topo-I inh: blocks Yersinia pestis topoisomerase I activity; AID 504884; Y. pestis Topo-I cleavage product accumulation, plate reader; activity, % at 10 µM; 360,000 compounds, 0.064% hits; in the data active = activity above about 50%, passing the limit was not always enough
ugtP null kill: growth inhibition of S. aureus ugtP deletion strain. S. aureus RN4220 ugtP deletion, OD600 growth, 16 h. 330,000 compounds, 0.54% hits. AID 1259309. growth inhibition, % (no concentration beside the values); in the data active = growth inhibition above about 68%;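 also: plate controls were untreated wells for no effect and antibiotic for full effect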
Mtb BioA inh: blocks M. tuberculosis BioA enzyme activity | purified M. tuberculosis BioA enzyme, plate reader | AID 602481 | inhibition, % at 9.99 µM | 360,000 compounds, 0.096% hits; in the data active = inhibition above about 40%
TcdB inh: inhibitors of Clostridioides difficile toxin B glycohydrolase | P18177 | TcdB glycohydrolase enzymatic assay, plate reader | inhibition, % at 9.99 µM | 350,000 compounds, 0.24% hits | AID 652162; in the data active = inhibition above about 10%
Numbers without * were called inactive; x = not tested or not shown; ! = repeats disagree. This is a sample that favours compounds with a hit; in the whole collection about 0.75% have one here.

SMILES	RN4220 kill	Mtb hypoxia rep	Yp Topo-I inh	ugtP null kill	Mtb BioA inh	TcdB inh
C[C@@H]1CN([C@H](C)CO)C(=O)c2cccc(N(C)C)c2O[C@@H]1CN(C)C(=O)Nc1ccc(C(F)(F)F)cc1	x	x	x	x	-2	13*
CN1CC2C(c3ccc(C(F)(F)F)cc3)C3(c4cccnc4)CC2(C3)C1c1ccccc1 (centres undefined)	4	6	x	-1	x	x
CCc1ccc(NC(=O)C(CC)Sc2nc3ccsc3c(=O)n2CCC(=O)O)cc1 (centres undefined)	2	1	7	0	0	0
O=C(NCc1nc2ccccc2[nH]1)C1=CC(C2CCCCC2)CC(OCCCCO)O1 (centres undefined)	3	3	x	6	x	x
CCN(CC)c1ccc(C=Nn2c(C)cc(C)cc2=O)cc1	5	4	x	-6	x	x
CCCSc1ccc(C2C3C(=O)N(C)C(=O)C3[C@]3(C(=O)OC)CCCN23)cc1OC (some centres undefined)	3	3	x	2	x	x
COc1ccc(-c2cnc3c(c2)C(=O)N([C@@H](C)CO)C[C@H](C)[C@H](CN(C)C(=O)C2CCCCC2)O3)cc1	x	x	x	x	-1	12*
O=C(CSc1nnc(COc2ccc(Cl)cc2)o1)N1c2ccccc2CCc2ccccc21	-3	11	61*	-24	x	x
CN1C=CC(=CC=C2C=CC(=O)C=C2)C=C1	0	0	-4	6	-1	27*
Cc1ccccc1-c1nc(P(=O)(c2ccccc2)c2ccccc2)c(N2CCOCC2)o1	0	-8	53*	2	x	2
CCOc1ccc(/C=C2/SC(=O)NC2=S)cc1	66	14	-8	100*	-2	x
CCn1c(COc2cccc3ccccc23)nnc1SCC(=O)OC1CCCCC1	99*	13	28	99*	0	-1
O=C(Nc1ccc(Cl)c(Cl)c1)C1=Cc2ccccc2OC1	86*	-2	-16	98*	0	x
CC(C)(C)N1[C@@H](CC(=O)O)c2cc(C(F)(F)F)ccc2S1(=O)=O	x	x	4	x	-3	12*
Cn1ncc([N+](=O)[O-])c1C(=O)NCc1ccccc1	-4	-5	7	-2	x	3
O=C(/C=C/c1ccc(F)cc1)c1cc(Br)ccc1O	-1	11	2	2	1	1
Cc1ccc(C(=O)N2N=C(c3cccc(NS(C)(=O)=O)c3)CC2c2cccs2)cc1 (centres undefined)	1	-15	6	9	2	0
CNc1ccc(Br)cc(C(=O)/C=C/c2ccc(OC)cc2OC)c1=O	-7	13	0	98*	-1	x
Nc1cc(Cl)c2nonc2c1[N+](=O)[O-]	49	40*	-7	47	x	x
COc1ccc(Nc2c(-c3ccc(C)cc3)nc3cnccn23)cc1	3	5	26	0	x	2
O=C1C=C(c2ccc(Cl)nc2)CC(c2ccc3c(c2)OCO3)C1 (centres undefined)	3	7	x	-1	x	x
CCCCOc1ccc(C(=O)NNC(=S)NC(=O)CC)cc1	94*	3	-7	98*	x	x
CC1(C)CC(=O)C2=C(C1)c1c(ccc3ccccc13)NC2c1cc([N+](=O)[O-])cc([N+](=O)[O-])c1O (centres undefined)	95*	1	-5	90*	x	-2
O=C(O)CN1C(=O)/C(=C\c2cc(Br)ccc2OCc2ccccc2Cl)SC1=S	16	2	-6	60	4	-2
CC/C(=C/c1ccccc1)c1cccc2[nH]c3c(OC)cccc3c12	x	x	-6	x	-1	0
SMILES	RN4220 kill	Mtb hypoxia rep	Yp Topo-I inh	ugtP null kill	Mtb BioA inh	TcdB inh
COc1ccc(NC(=O)CN(C)C(=O)c2cccc(NS(=O)(=O)c3ccc(Br)cc3)c2)cc1	1	6	25	2	x	16*
O=[N+]([O-])c1ccccc1C=NNc1nnc(-c2ccccc2)c(-c2ccccc2)n1	5	-1	x	-4	x	x
CC(C)Cc1[nH]c(=O)c(C#N)c2c1CCC2	1	x	0	8	-1	50*
CC(=O)C1=CCC(c2ccc(Br)cc2)N(S(=O)(=O)c2ccc(C)cc2)C1 (centres undefined)	x	x	x	x	0	3
O=C(CSC1CN(C(c2ccccc2)c2ccccc2)C1)NN=Cc1ccccc1	-8	-4	x	-23	x	x
NS(=O)(=O)c1ccc(Nc2c([N+](=O)[O-])cncc2[N+](=O)[O-])cc1	96*	4	-13	90*	-1	2
CC1CCCC(C)N1C(=O)COC(=O)c1cccnc1Cl (centres undefined)	4	34*	0	0	-2	1
COc1ccc(C2=CC(=O)CC(c3ccc(Cl)cc3)C2)cc1 (centres undefined)	-5	3	x	-3	x	x
O=C(Nn1c(=O)[nH]c2ccsc2c1=O)c1ccccc1	98*	10	6	100*	-1	x
Cc1ccc(CSc2nnc(-c3cccnc3)o2)cc1	3	-81	9	6	9	x
COc1ccc(C(=O)/C(C#N)=N/Nc2ccccc2[N+](=O)[O-])cc1	x	x	-11	x	x	0
ON=C1CC2(Cc3nonc31)OCCO2	5	x	x	4	x	x
CCCOC(=O)C(=O)NNc1ccccc1	-1	-13	0	-2	x	6
Cc1cnc(C(=O)NC(Cc2ccccc2)c2ccccc2)cn1 (centres undefined)	-3	8	20	6	-1	1
O=C(Nc1ccccc1)C1=C(c2ccccc2)S(=O)(=O)CCS1(=O)=O	90*	1	-1	100*	x	1
CN(C(=O)CSc1ncnc2sc3c(c12)CCC3)C1CCS(=O)(=O)C1 (centres undefined)	2	32*	2	1	1	0
C[C@H]1CC[C@@]2(C)[C@@H](CC[C@@H]3[C@@H]2CC[C@]2(C)[C@@H](O)CC[C@@H]32)C1	94*	18	17	99*	-1	1
Cc1ccc(-n2c(O)c(/C=C/C=Nc3ccccc3)c(=O)[nH]c2=O)cc1	6	3	-10	0	x	1
Cc1csc(C(C#N)C(=O)c2cc3ccccc3o2)n1 (centres undefined)	84*	4	-11	79	0	0
Cc1ccc(CSc2ncnc3c2cnn3Cc2ccccc2)cc1C	-2	2	-3	93*	-2	x
Oc1ccc2ccccc2c1C=Nc1cc(C(F)(F)F)ccc1N1CCCC1	-5	14	-5	95*	x	x
CO/N=C/CC(=O)c1ccc(-c2ccccc2)cc1	x	x	6	x	x	1
